# In PubChem BioAssay (EPA / NIEHS):
# The source made the active and inactive calls. Rule for the calls: active = hit-call score of the fitted dose curve at least 0.9, where 1 is the maximum; inactive = score below 0.9.
# Assay: ATG_EGR_CIS: Attagene CIS-FACTORIAL HepG2 Assay for human Early Growth Response 1 (EGR1) (AID 2282938)
# Conditions: HepG2 Attagene CIS-FACTORIAL EGR reporter mRNA; actives raise or lower the signal
# Protocol: ATG_CIS is a cell-based, multiplexed-readout assay that uses HepG2, a human liver cell line, with measurements taken at 24 hours after chemical dosing in a 24-well plate.ATG_EGR_CIS is one of 52 assay component(s) measured or calculated from the ATG_CIS assay. It is designed to make measurements of mRNA induction, a form of inducible reporter, as detected with fluorescence intensity signals by Reverse transcription polymerase chain reaction (RT-PCR) and Capillary electrophoresis technology.Data from the assay component ATG_EGR_CIS was analyzed into 1 assay endpoint. This assay endpoint, ATG_EGR_CIS, was analyzed with bidirectional fitting relative to DMSO as the negative control and baseline of activity. Using a type of inducible reporter, measures of mRNA for gain or loss-of-signal activity can be used to understand the reporter gene at the transcription factor-level as they relate to the gene EGR1. Furthermore, this assay endpoint can be referred to as a primary readout, because this assay has produced multiple assay endpoints where this one serves a reporter gene function. To generalize the intended target to other relatable targets, this assay endpoint is annotated to the dna binding intended target family, where the subfamily is zinc finger.
# Human liver HepG2 cells are transiently transfected with multiple reporter transcription units (MRTUs) in 6-well plates using FuGene 6 reagent (Roche; 3 ml FuGene/1 mg DNA). The MRTU constructs are regulated by a cis-regulating element (promoter). […] A major difference between the CIS and TRANS system is that in CIS activities of endogenous TFs are measured, whereas the TRANS assay evaluates changes in activities of exogenous, chimeric NR-Gal4 proteins. […] At the end of 24 hour incubation, total RNA was isolated using TriZol reagent (Invitrogen). The isolated RNA is then reverse-transcribed using oligo(dT) primer and Mo-MLV reverse transcriptase (Invitrogen) with DNAse I (Ambion) treatment for 30 min. The one-tenth of the produced cDNA was amplified by PCR using Taq DNA polymerase (Invitrogen) and two reporter sequence-specific primers. The PCR products were fluorescently labeled by primer extension with 6-arboxyfluorescein (6-FAM) 5'-labeled reporter sequence-specific primer (2 min at 95 C, 20 s at 68 C and 10 min at 72 C) and these products were digested with 5U of HpaI (New England Biolabs) for 2h at 37 C. The fragments were purified using Qiaquick PCR columns (Qiagen), analyzed on an ABI 3130xL genetic analyzer (Applied Biosystems) with peak positions identified by using a set of X-rhodamine (ROX)-labeled MapMarker1000 molecular weight standards (BioVentures). The raw capillary electrophoresis data was processed using Attagraph software (Attagene).
SMILES,outcome,AC50
COc1cc(C)ccc1C(C)C,inactive,–
COC(=O)c1cc(Cl)ccc1[N+](=O)[O-],inactive,–
C=CCCCCCCCCC(=O)OCCCC,inactive,–
CC(=O)[C@@]1(O)CC[C@H]2[C@@H]3C[C@H](C)C4=CC(=O)C=C[C@]4(C)[C@@]3(F)[C@@H](O)C[C@@]21C,inactive,–
Cc1ccc(C(C)(C)C)cc1,inactive,–
c1ccc2c(c1)ccc1cc3c(ccc4ccccc43)cc12,inactive,–
Cc1cccc(C(=O)O)c1,inactive,–
CCc1ccc2c(c1)C(=O)c1ccccc1C2=O,inactive,–
CO[Si](CCC1CCC2OC2C1)(OC)OC (stereo not given),inactive,–
C=CC(=O)OCCOC(=O)C=C,–,27.4 µM (active)
C=C(C)C(=O)OCCO,inactive,–
O=C(/C=C/C=C/c1ccc2c(c1)OCO2)N1CCCCC1,–,100 µM (active)
CC(C)=CCC/C(C)=C\C#N,inactive,–
[Cl][Bi]([Cl])([c]1ccccc1)([c]1ccccc1)[c]1ccccc1,–,6.3 µM (active)
FC(F)=C(F)OC(F)(F)C(F)(F)C(F)(F)F,inactive,–
COCCCOCCCOC,inactive,–
O=C(Nc1ccccc1)c1ccccc1O,inactive,–
O=S(=O)(O)CC(O)CCl (stereo not given),inactive,–
C=C1[C@H]2CC[C@@H]3[C@H]2C(C)(C)CCC[C@]13C,inactive,–
CCCCCCCOC(=O)CCC,inactive,–

SMILES,outcome,AC50
Nc1ccc(-c2ccc(F)cc2)cc1,inactive,–
CCCOC(=O)CCCCC(=O)OCCC,inactive,–
Cc1c(C)c([N+](=O)[O-])c(C(C)(C)C)c([N+](=O)[O-])c1C,inactive,–
CCc1nccnc1C,inactive,–
C=C[Si](OC(C)=O)(OC(C)=O)OC(C)=O,inactive,–
O=C1CCCCCCCCCCCCCCCO1,inactive,–
NCCCN1CCN(CCCN)CC1,inactive,–
CC1(C)O[C@@H]2C[C@H]3[C@@H]4C[C@H](F)C5=CC(=O)C=C[C@]5(C)[C@@]4(F)[C@@H](O)C[C@]3(C)[C@]2(C(=O)CO)O1,inactive,–
COC(=O)/C=C\C(=O)O,inactive,–
O=[N+]([O-])C1(Br)COCOC1,inactive,–
C=CC(=O)NC(C)(C)CS(=O)(=O)O,inactive,–
O=C(O)c1cc2ccccc2nc1C(=O)O,inactive,–
COCCOCCOCCOCCOC,inactive,–
C=C(C)[C@@H]1CCC2=CCC[C@@H](C)[C@]2(C)C1,inactive,–
CCCCCCCCCCCCCCCCCC#N,inactive,–
CCCC(=O)OCc1ccccc1,inactive,–
CCCCCC/C=C/C=O,inactive,–
CC(=O)Nc1ccc2c(c1)Cc1cc(NC(C)=O)ccc1-2,inactive,–
OCCCS,inactive,–
OCCN(CCO)c1ccccc1,inactive,–
